Luciferase inh: inhibitors of firefly luciferase | P08659 | purified firefly luciferase, luminescence, 8 min | Potency, µM (doses to about 57.1 µM), without a hit: at the top dose activity change, negative = inhibition, most hits filed as inhibitors | 2.2% of 72,000 active; also: % is scaled to controls: 0 for no effect and ±100 for the full control effect; nearly all actives have a fitted effect of over 40% in size
Target sequence (P08659 whole entry, looked up): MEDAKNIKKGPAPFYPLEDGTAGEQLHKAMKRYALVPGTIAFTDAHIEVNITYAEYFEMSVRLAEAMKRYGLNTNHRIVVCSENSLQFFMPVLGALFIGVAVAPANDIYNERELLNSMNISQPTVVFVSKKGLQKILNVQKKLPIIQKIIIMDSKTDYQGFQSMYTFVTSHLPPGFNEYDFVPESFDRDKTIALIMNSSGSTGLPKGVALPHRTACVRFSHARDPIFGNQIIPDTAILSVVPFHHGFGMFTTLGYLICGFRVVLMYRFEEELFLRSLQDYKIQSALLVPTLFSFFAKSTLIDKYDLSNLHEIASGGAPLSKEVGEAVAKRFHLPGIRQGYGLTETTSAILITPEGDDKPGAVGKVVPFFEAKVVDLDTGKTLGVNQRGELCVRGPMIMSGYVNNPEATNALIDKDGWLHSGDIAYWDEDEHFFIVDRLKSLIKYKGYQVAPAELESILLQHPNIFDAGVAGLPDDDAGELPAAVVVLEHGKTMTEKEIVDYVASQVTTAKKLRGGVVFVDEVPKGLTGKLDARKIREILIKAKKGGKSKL
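Compounds were tested as concentration series (qHTS) against purified P. pyralis luciferase with luciferin and 10 uM ATP in 50 mM imidazole pH 7.2, 50 mM KCl, 7 mM MgCl2, 0.01% Tween 20, 0.05% BSA. Luminescence was read after 8 min at ambient temperature.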
GBA mod: alters purified human glucocerebrosidase activity | P04062 | purified enzyme, resorufin glucoside fluorescence (screen aimed at inhibitors), 20 min | Potency, µM | 1.1% of 48,000 active | AID 360; in the data active = potency below about 15 µM; inconclusive = mostly about 16 µM to 33 µM;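 also: the screen sought inhibitors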
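Normal human glucocerebrosidase (0.2 nM final) was assayed with resorufin β-D-glucopyranoside (30 uM final) in 50mM citric acid/KH2PO4, 10mM sodium taurocholate, 0.01% tween-20, pH 5.9. Compounds were titrated; fluorescence (Ex 548, Em 600) read after 20 min at RT.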
HEK293 cAMP cs: parental HEK293 cAMP activation (counter-screen); Potency, µM (series often up to 57.1 µM), for the others: top-dose activation, hits mostly activators; 2.5% of 73,000 active; parental HEK293 CNG cAMP sensor, membrane potential fluorescence; also: % of control where 0% means no effect; nearly all actives have a fitted effect of over 55% in size
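Parental HEK 293 cells stably expressing a cAMP-gated CNG channel were loaded with membrane potential dye containing 100 uM RO 20-1724 for 60 min. Compound added for 30 min; depolarization read as fluorescence intensity at 590 nm.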
PK Bst: pyruvate kinase (B. stearothermophilus) modulation; purified pyruvate kinase, luminescence ATP production; ribose 5-phosphate activator present at AC10; 1.2% of 51,000 active; Potency, µM; AID 361; in the data active = potency below about 11 µM; inconclusive = mostly about 12 µM to 25 µM;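 the screen sought inhibitors and activators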;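 also: scaled between full activation by ribose 5 phosphate and full inhibition by luteolin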
TSHR agonist: activates the human thyroid stimulating hormone receptor; P16473; HEK293-CNG-TSHR cells (CNG channel as cAMP sensor), membrane potential dye, cAMP; Potency, µM (top dose mostly 57.1 µM), for inactives: top-dose activation, usual class: activators; 0.48% of 73,000 active; AID 926; active = well fitted activation curve with a large enough effect in the main read-out, with a control signal flat, not every such curve was filed as active; inconclusive = small, poorly fitted or top-dose-only effect, or a change in a side signal; inactive = no such curve, though single readings can be large or run the other way; % of control where 0% means no effect;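 also: the control signal comes from parental cells without the receptor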
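HEK 293 cells stably expressing TSHR and a modified CNG channel, with CNG-only parental cells as counterscreen, were preloaded 60 min at room temperature with membrane potential dye containing 100 uM RO 20-1724. Compound exposure was 30 min, and depolarization was read as fluorescence at 590 nm.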
* marks the source's active call; other numbers are inactive results; i = inactive; u = inconclusive; x = no result given; ! = a repeat was not active; [ ] = remark or other dose. An excerpt weighted towards active compounds, which were near 5.8% of everything screened. Unless noted, calls follow the shape of the dose curve; as a rule, active = well fitted curve in the direction sought with a large enough effect; inconclusive = small, poorly fitted or top-dose-only effect, or another doubt; inactive = no such curve, though single readings can be large; an effect the other way counts as inactive or inconclusive. Potency is read from the fitted curve at half-maximal effect.

SMILES	Luciferase inh	GBA mod	HEK293 cAMP cs	PK Bst	TSHR agonist
CC(=O)Nc1cccc(NC(=O)Nc2ccc(C(C)=O)cc2)c1	12.6µM*	>76.9	-14.0%	i	-17.9%
COc1cc(SC)ccc1C(=O)Nc1ccc(S(=O)(=O)N2CCCC2)cc1	0.8%	x	7.2%	x	6.9%
C=CCNc1ncnc2c1[nH]c1ccc(C)cc12	10µM*	u	17.5%	u	16.9%
O=C(O)C/C=C\CC(=O)O	1.1%[11.4 µM]	x	-0.1%[11.4 µM]	x	5.6%[11.4 µM]
CC(Oc1ccc(Br)cc1)C(=O)N1CCc2ccccc21 (stereo not given)	2.3%	>76.9	25.1µM*	>57	u
CCC(=O)N1CCN(c2ccccc2NC(=O)COc2cccc(C)c2)CC1	1.1%	>76.9	20µM*	>57	u
COc1ccc2[nH]cc(CCNc3cc(-c4c(C)noc4C)ncn3)c2c1	2.0%[2.29 µM]	x	-9.1%	x	7.1%
CC(=O)N1CN(Cc2ccccn2)Cc2c1sc1c2CCCC1	-0.5%	15.1*	23.1%	>57	5.7%
COc1ccc(CN(CCN(C)C)Cc2ccccc2)c(OC)c1	1.4%	x	12.6µM*	>57	u
Clc1cccc(C=NC=Nc2cccc(Cl)c2)c1	2µM*	x	1.3%	x	-1.7%
COc1ccc(/C=N\n2nnc3ccccc32)cc1	3.16µM*	>76.9	25.9%	2.16*	11.6%
c1cncc(-c2nc(NCc3ccco3)c3ccccc3n2)c1	-5.3%	>76.9	25.1µM*	>57	u
O=c1[nH]c(=S)[nH]c(-c2ccccc2)c1Cc1c(O)ccc2ccccc12	2.8%[11.4 µM]	x	2.51µM*	x	u
O=C(Nc1ccccc1)Nc1ccccn1	-25.4%	>76.9	3.5%	x	-5.3%
Cc1cnc(CNc2nc(-c3ccc(N(C)C)cc3)nc3ccccc23)cn1	0.794µM*	x	-58.0%	x	u
Cc1ccccc1/C=C\C1=NCCN1	1.0%	x	11.5%	x	0.126µM*
CC(=O)c1c(C)[nH]c(C(=O)Nc2ccc(C)cn2)c1C	2.51µM*	x	-5.8%	4.36*	-3.6%
Clc1ccc(C(c2nnnn2C2CCCC2)N2CCSCC2)cc1 (stereo not given)	-0.6%	x	3.16µM*	>57	u
C[C@H](CO)NC(=O)[C@H]1C[C@@H]1[C@H](NP(=O)(c1ccccc1)c1ccccc1)c1ccccc1	x	x	29.1%	x	2.4%
c1ccc(Cn2nnnc2C(c2cccs2)N2CCCCCC2)cc1 (stereo not given)	2.0%	x	25.1µM*	>57	u
Cc1cc2ccc(C)c(C)c2nc1SCC#N	-4.7%	>76.9	20µM*	>57	u
CCc1ccc2oc(-c3cccc(NC(=O)c4cccnc4)c3)nc2c1	5.01µM*	u	-11.5%	4.06*	1.1%
CN(N=O)c1ccc(/C=C\c2ccnc3ccccc23)cc1	3.0%[11.4 µM]	x	0.7%[11.4 µM]	x	-2.2%[11.4 µM]
CC1(C)Cc2c(sc3nc(SCC(=O)N4CCOCC4)nc(N)c23)CO1	-1.2%	14*	u	>57	u
O=C(Nc1cccc(F)c1)N1CC[C@@]2(CCCN(C(=O)c3ccco3)C2)C1	0.4%[11.4 µM]	x	u	x	u
SMILES	Luciferase inh	GBA mod	HEK293 cAMP cs	PK Bst	TSHR agonist
CC(C)CN1CC2(CCN(C(=O)c3cnccn3)CC2)C1	1.0%[11.4 µM]	x	-2.6%	x	6.2%
CC1(C)Cc2nc3sc4c(SCC(=O)NCc5ccco5)ncnc4c3cc2CO1	5.01µM*	>76.9	5.8%	i	5.1%
COc1cc2c(cc1C(F)(F)F)N(C(=O)Nc1cc(F)cc(-c3cccnc3)c1)CC2	-3.0%	x	-18.5%	x	-34.4%
COc1ccc(Nc2cc(C)nc(N3CCOCC3)n2)cc1	-3.1%	10.7*	0.3%	1.52*	3.0%
CCc1ccc(S(=O)(=O)Nc2ccc(O)c(C(=O)O)c2)cc1	x	x	1.5%	x	6.4%
C=CCNc1nc(N)c(C(=O)Nc2cc(C)on2)s1	20µM*	x	-3.9%	x	-6.3%
Oc1ccc2ccccc2c1Cc1c(O)ccc2ccccc12	-0.7%[11.4 µM]	x	18.8%[11.4 µM]	x	6.2%[11.4 µM]
O=C(Nc1ccccc1)N1CCCC(c2nc(-c3cccs3)no2)C1 (stereo not given)	-4.1%	0.707*	14.9%	>57	17.2%
Cc1ccc(C)c2nc(N3CCCC3)c(C#N)cc12	1.4%	>76.9	u	>57	u
Cc1ccccc1C(=O)Nc1ccc(Br)cn1	12.6µM*	x	15.0%[11.4 µM]	x	17.2%[11.4 µM]
Cc1cc2c(=O)n(Cc3ccco3)c(SCC(=O)N3CCCc4ccccc43)nc2s1	0.8%	>76.9	31.6µM*	>57	u
c1ccc(OCCSc2nnnn2-c2ccccc2)cc1	u	>76.9	25.1µM*	x	u
COc1cccc(-c2ccc3ncnc(Nc4ccccc4)c3c2)c1	-0.6%[2.29 µM]	x	20µM*	x	u
Cc1ccccc1-c1cncnc1NCc1cccnc1	0.4%[2.29 µM]	x	10.5%	x	3.9%
O=C(Nc1cccc(-c2nnc(-c3ccccc3)o2)c1)C1CCCCC1	1.5%	>76.9	u	>57	u
CCN1C=CC(=C2C(=O)c3ccccc3C2=O)C=C1	0.316µM*	x	2.7%	x	9.7%
CCN1C(=S)SC(=O)C1=C1C=C(C)N(CCOC)C(C)=C1	-1.1%	14.8*	72.4%	x	u
CCC/C=C(\CCC)C(NS(=O)(=O)CC12CCC(CC1=O)C2(C)C)c1ccc(C(=O)OC)cc1 (stereo not given)	x	x	17.1%	x	x
CC(=O)N1CCC2(CCN(Cc3ccncc3)CC2)CC1	1.0%[11.4 µM]	x	4.7%	x	6.9%
O=C(Nc1cccnc1)Nc1ccccc1Cl	-19.3%	14.9*	21.1%	x	0.4%
O=C(Nc1ccc(C(=O)N2CCOCC2)cc1)Nc1cccc(Cl)c1	15.8µM*	>76.9	-16.2%	x	-3.3%
COCCn1c(=O)c(-c2cccc(C#N)c2)nc2cnc(OCc3ccccc3)nc21	-3.9%[11.4 µM]	x	4.9%	x	-0.9%
COCCn1c(=O)c(-c2ccc(F)cc2)nc2cncnc21	-0.3%[11.4 µM]	x	18.7%	x	5.7%
O=C(c1ccc(F)cc1)c1ccc(N2CCCC2)cc1	-29.7%	x	u	x	u
O=C(Nc1cccnc1)c1ccc(Oc2ccccc2)cc1	12.6µM*	15.4*	17.8%	i	21.7%
c1ccc2c(c1)[nH]c1nc(SCCN3CCOCC3)nnc12	-12.1%	u	-0.5%	x	-16.2%
O=C(OCc1nnc(-c2ccccc2)o1)c1ccc2c(c1)OCO2	4.6%	>76.9	39.8µM*	>57	u
CCn1c(=O)c(=O)[nH]c2cc(C(=O)NC3CCCc4ccccc43)ccc21 (stereo not given)	3.0%	x	5.6%	i	8.1%
COc1ccc(Cn2nnnc2C(c2cccs2)N2CCN(c3ccccc3)CC2)cc1 (stereo not given)	-0.5%	>76.9	u	>57	u
